Results as given in PubChem BioAssay AID1159580 (chemical genetic matrix, 2015).
Where “and” joins values, the source holds several entries; their conditions need not be identical. Equal values may be shown once. Out of some 5,500 compounds screened, about 2,000 (36%) were called active. Inconclusive results (about 18%) are left out. No stated cut-off is given here; in the data, active means normalized growth mostly below about 0.91 (no sharp cut-off); inconclusive means no clear call, values can overlap the other calls; inactive means mostly above about 0.92. The list shows a part of the results.

Assay: chemical genetic growth profiling, strain panel (AID 1159580);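 further: tested at 20 µM; growth read once vehicle control cultures reached saturation at 30 °C; 1 = growth at the plate median or of vehicle wells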
Conditions: S. cerevisiae deletion strains, growth OD

Measured: normalized growth

COc1cc([C@H]2Oc3cc([C@H]4Oc5cc(O)cc(O)c5C(=O)[C@@H]4O)ccc3O[C@@H]2CO)ccc1O
inactive: locus YAL013W, strain DEP1, stronger effect = lower value 1 | locus YAL021C, strain ccr4, stronger effect = lower value 0.987 | locus YAL026C, strain drs2, stronger effect = lower value 1 | locus YAL030W, strain snc1, stronger effect = lower value 1.01 | locus YBL061C, strain skt5, stronger effect = lower value 1.01 | locus YBR009C, strain hhf1, stronger effect = lower value 1 | locus YBR021W, strain FUR4, stronger effect = lower value 1.06 | locus YBR023C, strain chs3, stronger effect = lower value 1.01 | locus YBR171W, strain sec66, stronger effect = lower value 1.02 | locus YBR229C, strain ROT2, stronger effect = lower value 0.991 | locus YBR231C, strain swc5, stronger effect = lower value 1.02 | locus YBR279W, strain paf1, stronger effect = lower value 1.01 | locus YCL011C, strain gbp2, stronger effect = lower value 1 | locus YCL016C, strain dcc1, stronger effect = lower value 0.992 | locus YCL029C, strain bik1, stronger effect = lower value 0.97 | locus YCL061C, strain MRC1, stronger effect = lower value 1.01 | locus YCL069W, strain vba3, stronger effect = lower value 1.01 | locus YCR088W, strain abp1, stronger effect = lower value 1.01 | locus YDL005C, strain med2, stronger effect = lower value 1.01 | locus YDL035C, strain GPR1, stronger effect = lower value 0.987 | locus YDL040C, strain nat1, stronger effect = lower value 1.01 | locus YDL074C, strain BRE1, stronger effect = lower value 0.986 | locus YDL101C, strain DUN1, stronger effect = lower value 0.989 | locus YDL134C, strain PPH21, stronger effect = lower value 1.01 | locus YDL185W, strain tfp1, stronger effect = lower value 0.964 | locus YDL192W, strain arf1, stronger effect = lower value 0.97 | locus YDR001C, strain nth1, stronger effect = lower value 1.01 | locus YDR069C, strain doa4, stronger effect = lower value 0.998 | locus YDR101C, strain arx1, stronger effect = lower value 0.976 | locus YDR137W, strain rgp1, stronger effect = lower value 0.996 | locus YDR150W, strain NUM1, stronger effect = lower value 0.969 | locus YDR159W, strain sac3, stronger effect = lower value 0.997 | locus YDR162C, strain NBP2, stronger effect = lower value 1.02 | locus YDR195W, strain ref2 1.02 | locus YDR297W, strain sur2, stronger effect = lower value 1.02 | locus YDR318W, strain mcm21, stronger effect = lower value 0.97 | locus YDR334W, strain swr1, stronger effect = lower value 1.01 | locus YDR335W, strain msn5, stronger effect = lower value 1 | locus YDR388W, stronger effect = lower value 0.984 | locus YDR392W, strain spt3, stronger effect = lower value 0.955 | locus YDR502C, strain sam2, stronger effect = lower value 0.977 | locus YEL003W, strain gim4, stronger effect = lower value 1.01 | locus YEL037C, strain rad23, stronger effect = lower value 1.01 | locus YEL061C, strain CIN8 (second series), stronger effect = lower value 1.02 | locus YEL061C, strain CIN8, stronger effect = lower value 1 | locus YER015W, strain faa2, stronger effect = lower value 1 | locus YER016W, strain bim1, stronger effect = lower value 1.01 | locus YER110C, stronger effect = lower value 0.958 | locus YER111C, strain swi4, stronger effect = lower value 1 | locus YER155C, strain BEM2 (second series), stronger effect = lower value 1.03 | locus YER155C, strain BEM2, stronger effect = lower value 1.02 | locus YER167W, strain BCK2, stronger effect = lower value 0.992 | locus YFR010W, strain ubp6, stronger effect = lower value 0.995 | locus YGL078C, strain dbp3, stronger effect = lower value 0.965 | locus YGL086W, strain mad1, stronger effect = lower value 0.975 | locus YGL167C, strain pmr1, stronger effect = lower value 1.01 | locus YGL173C, strain kem1, stronger effect = lower value 1.01 | locus YGL227W, strain vid30, stronger effect = lower value 1.01 | locus YGL240W, strain doc1, stronger effect = lower value 1.03 | locus YGL248W, strain PDE1, stronger effect = lower value 1.01 | locus YGL253W, strain hxk2, stronger effect = lower value 0.989 | locus YGR078C, strain PAC10, stronger effect = lower value 0.989 | locus YGR135W, strain pre9, stronger effect = lower value 0.987 | locus YGR229C, strain SMI1, stronger effect = lower value 1.01 | locus YGR252W, strain gcn5, stronger effect = lower value 0.961 | locus YHR013C, strain ard1, stronger effect = lower value 1 | locus YHR027C, strain rpn1, stronger effect = lower value 1 | locus YHR030C, strain SLT2, stronger effect = lower value 0.999 and 1.02 | locus YHR079C, strain IRE1 (second series), stronger effect = lower value 0.984 | locus YHR079C, strain IRE1, stronger effect = lower value 0.996 | locus YHR094C, strain hxt1, stronger effect = lower value 0.971 | locus YHR129C, strain ARP1, stronger effect = lower value 1 | locus YHR142W, strain chs7, stronger effect = lower value 0.997 | locus YHR200W, strain rpn10, stronger effect = lower value 0.959 | locus YIL066C, strain RNR3, stronger effect = lower value 0.968 | locus YIL073C, strain SPO22, stronger effect = lower value 0.906 | locus YIL125W, strain kgd1, stronger effect = lower value 0.987 | locus YIR030C, strain dcg1, stronger effect = lower value 0.981 | locus YJL092W, strain hpr5, stronger effect = lower value 1.01 | locus YJL095W, strain BCK1 (second series), stronger effect = lower value 1.02 | locus YJL095W, strain BCK1, stronger effect = lower value 0.998 and 0.981 | locus YJL115W, strain asf1, stronger effect = lower value 1.01 | locus YJL129C, strain trk1, stronger effect = lower value 1.03 | locus YJL134W, strain LCB3, stronger effect = lower value 1 | locus YJL154C, strain vps35, stronger effect = lower value 1.01 | locus YJL164C, strain tpk1, stronger effect = lower value 0.989 | locus YJL166W, strain qcr8, stronger effect = lower value 1.01 | locus YJL168C, strain set2, stronger effect = lower value 0.98 | locus YJL187C, strain SWE1 (second series), stronger effect = lower value 0.988 | locus YJL187C, strain SWE1, stronger effect = lower value 1.01 | locus YJR043C, strain POL32, stronger effect = lower value 0.998 | locus YJR066W, strain TOR1, stronger effect = lower value 0.954
